Assay results: ChEMBL document CHEMBL1961873, “Compounds: GSK PKIS; Assays: Nanosyn kinase panel” (2012)

Biological target: Serine/threonine-protein kinase pim-3 (Homo sapiens) (UniProt Q86V86)
Conditions: at 1 µM

Compound | inhibition
NC(=O)c1cc(-c2ccncc2)cc(-c2ccccc2)c1N | -1.81%
COc1cc2ncn(-c3cc(OCc4cccs4)c(C(N)=O)s3)c2cc1OC | 8.26%
COc1ccc(C2=C(N3CCc4ccccc43)C(=O)NC2=O)cc1 | 0.86%
NS(=O)(=O)c1ccc(N/N=C2\C(=O)Nc3ccc(C(=O)NCCCn4ccnc4)cc32)cc1 | 18.9%
O=C(Nc1n[nH]c2nc(-c3ccc(O)cc3)c(Br)cc12)C1CC1 | 73.9%
Clc1ccc(CNc2nccc(-c3cnn4ncccc34)n2)cc1 | 6.13%
CS(=O)(=O)CCNCc1ccc(-c2ccc3ncnc(Nc4ccc(OCc5ccccc5)c(Br)c4)c3c2)o1 | -0.32%
c1ccc(Oc2ccc(Nc3ncc(-c4ccccc4)o3)cc2)cc1 | 1.18%
Cc1ccc(NC(=O)c2ccoc2)cc1-c1ccc(C(=O)NCC2CC2)cc1 | -0.9%
C/C(Nc1ccc(S(N)(=O)=O)cc1)=C1/C(=O)Nc2ccccc21 | 1.7%
Fc1ccc(-c2c(-c3ccncc3)nc3n2CCS3)cc1 | 0.43%
O=C(Nc1ccc(Oc2ccc3[nH]c(NC(=O)c4ccccc4)nc3c2)cc1)Nc1cc(C(F)(F)F)ccc1F | -0.27%
O=C1NC(=O)C(c2cccc(Cl)c2)=C1Nc1ccc(Cl)c(C(=O)O)c1 | 0.43%
NS(=O)(=O)c1ccc(Nc2cc(-c3ccc(O)c(F)c3)n[nH]2)cc1 | 1.15%
COC(=O)Nc1nc2ccc(Sc3ccc(NC(=O)Nc4cc(C(F)(F)F)ccc4F)cc3)cc2[nH]1 | 2.48%
Cc1nnc(-c2ccc(C)c(-c3ccc(C(=O)NCc4ccc(Cl)cc4)cc3)c2)o1 | 0.96%
COc1ccc2ncn(-c3cc(O[C@H](C)c4ccccc4Cl)c(C(N)=O)s3)c2c1 | 4.48%

Compound | inhibition
COc1cc(N2CCN(C(C)C)CC2)ccc1Nc1nc(Nc2ccc(F)cc2C(=O)NC[C@@H](O)CO)c2cc[nH]c2n1 | 5.28%
NS(=O)(=O)c1ccc(N/N=C2\C(=O)Nc3ccc(-c4cnco4)cc32)cc1 | 15.5%
CN1CCN(CCCNc2nc3ccc(Oc4ccc(NC(=O)Nc5cc(C(F)(F)F)ccc5F)cc4)cc3[nH]2)CC1 | -0.28%
Fc1ccc(-c2ncn(C3CCNCC3)c2-c2ccnc(Oc3ccc(Oc4ccccc4)cc3)n2)cc1 | 0.02%
COc1cc(Nc2ncc3c(C)nc(-c4cccc(Oc5ccccc5)c4)n3n2)cc(OC)c1OC | -0.16%
CCc1ccc(Oc2nccc(-c3c(-c4ccc(F)cc4)ncn3C3CCNCC3)n2)cc1 | 3.63%
Cc1ccc(C(=O)NC(C)C)cc1-c1ccc(C(=O)NCC2CC2)cc1 | 2.53%
COc1cccc(-n2cnc3c(N/N=C/c4ccncc4)ncnc32)c1 | 6.5%
Fc1ccc(-c2ncn(C3CCNCC3)c2-c2ccnc(Oc3ccc4c(c3)OCO4)n2)cc1 | 1.3%
O=C(NCC1CC1)c1ccc(-c2cccc(C(=O)NC3CC3)c2)cc1 | -3.1%
C#Cc1cccc(Nc2ncnc3ccc(OCCCCNCCS(C)(=O)=O)cc23)c1 | 36.2%
NCc1ccc(-n2c(-c3nonc3N)nc3cnccc32)cc1 | 68.5%
O=C(Nc1n[nH]c2cc(-c3ccccc3)ccc12)C1CC1 | -2.34%
CCS(=O)(=O)c1ccc(OC)c(Nc2ncc(-c3cccc(-c4ccccc4F)c3)o2)c1 | 0.84%
CNC(=O)c1cncc(/C=C/c2c(C)cccc2C)c1 | 2.65%
CCC(=O)Nc1ccc(C)c(-c2ccc(C(=O)NCC3CC3)cc2)c1 | 0.73%
c1ccc(-c2n[nH]cc2-c2ccnc(-c3ccc(OCCN4CCOCC4)cc3)c2)nc1 | 3.99%

Biological target: T1, MAP kinase-activated protein kinase 5 (Homo sapiens) (UniProt Q8IW41);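 further: reported values are mean PRAK inhibition figures from the GSK PKIS screen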
T1 sequence (whole entry): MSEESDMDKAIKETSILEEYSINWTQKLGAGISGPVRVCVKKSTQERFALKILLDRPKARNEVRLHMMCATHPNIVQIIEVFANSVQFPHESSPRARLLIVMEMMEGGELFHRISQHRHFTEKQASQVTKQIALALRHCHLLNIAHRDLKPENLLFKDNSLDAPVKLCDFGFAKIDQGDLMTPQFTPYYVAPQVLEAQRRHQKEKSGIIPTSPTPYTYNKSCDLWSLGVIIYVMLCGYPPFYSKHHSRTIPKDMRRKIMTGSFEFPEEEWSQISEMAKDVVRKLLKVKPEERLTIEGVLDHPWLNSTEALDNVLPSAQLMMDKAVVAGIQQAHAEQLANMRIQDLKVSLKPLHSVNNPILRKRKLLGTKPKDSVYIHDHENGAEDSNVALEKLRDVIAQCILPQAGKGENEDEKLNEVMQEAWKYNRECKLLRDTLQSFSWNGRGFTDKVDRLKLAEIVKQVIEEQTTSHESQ
Conditions: at 0.1 µM

Compound | inhibition
NC(=O)c1cc(-c2ccncc2)cc(-c2ccccc2)c1N | 1.31%
COc1cc2ncn(-c3cc(OCc4cccs4)c(C(N)=O)s3)c2cc1OC | 2.5%
COc1ccc(C2=C(N3CCc4ccccc43)C(=O)NC2=O)cc1 | 1.93%
NS(=O)(=O)c1ccc(N/N=C2\C(=O)Nc3ccc(C(=O)NCCCn4ccnc4)cc32)cc1 | 1.4%
O=C(Nc1n[nH]c2nc(-c3ccc(O)cc3)c(Br)cc12)C1CC1 | 2.42%
Clc1ccc(CNc2nccc(-c3cnn4ncccc34)n2)cc1 | 0.35%
CS(=O)(=O)CCNCc1ccc(-c2ccc3ncnc(Nc4ccc(OCc5ccccc5)c(Br)c4)c3c2)o1 | 1.32%
c1ccc(Oc2ccc(Nc3ncc(-c4ccccc4)o3)cc2)cc1 | 0.66%
Cc1ccc(NC(=O)c2ccoc2)cc1-c1ccc(C(=O)NCC2CC2)cc1 | 0.96%
C/C(Nc1ccc(S(N)(=O)=O)cc1)=C1/C(=O)Nc2ccccc21 | -0.26%
Fc1ccc(-c2c(-c3ccncc3)nc3n2CCS3)cc1 | 1.37%
O=C(Nc1ccc(Oc2ccc3[nH]c(NC(=O)c4ccccc4)nc3c2)cc1)Nc1cc(C(F)(F)F)ccc1F | 0.86%
O=C1NC(=O)C(c2cccc(Cl)c2)=C1Nc1ccc(Cl)c(C(=O)O)c1 | 1.73%
NS(=O)(=O)c1ccc(Nc2cc(-c3ccc(O)c(F)c3)n[nH]2)cc1 | -1.43%
COC(=O)Nc1nc2ccc(Sc3ccc(NC(=O)Nc4cc(C(F)(F)F)ccc4F)cc3)cc2[nH]1 | 0.03%
Cc1nnc(-c2ccc(C)c(-c3ccc(C(=O)NCc4ccc(Cl)cc4)cc3)c2)o1 | 1.56%
COc1ccc2ncn(-c3cc(O[C@H](C)c4ccccc4Cl)c(C(N)=O)s3)c2c1 | 1.58%

Compound | inhibition
COc1cc(N2CCN(C(C)C)CC2)ccc1Nc1nc(Nc2ccc(F)cc2C(=O)NC[C@@H](O)CO)c2cc[nH]c2n1 | 2.43%
NS(=O)(=O)c1ccc(N/N=C2\C(=O)Nc3ccc(-c4cnco4)cc32)cc1 | 1.08%
CN1CCN(CCCNc2nc3ccc(Oc4ccc(NC(=O)Nc5cc(C(F)(F)F)ccc5F)cc4)cc3[nH]2)CC1 | -0.1%
Fc1ccc(-c2ncn(C3CCNCC3)c2-c2ccnc(Oc3ccc(Oc4ccccc4)cc3)n2)cc1 | 1.12%
COc1cc(Nc2ncc3c(C)nc(-c4cccc(Oc5ccccc5)c4)n3n2)cc(OC)c1OC | -0.04%
CCc1ccc(Oc2nccc(-c3c(-c4ccc(F)cc4)ncn3C3CCNCC3)n2)cc1 | 1.38%
Cc1ccc(C(=O)NC(C)C)cc1-c1ccc(C(=O)NCC2CC2)cc1 | -1.12%
COc1cccc(-n2cnc3c(N/N=C/c4ccncc4)ncnc32)c1 | 0.59%
Fc1ccc(-c2ncn(C3CCNCC3)c2-c2ccnc(Oc3ccc4c(c3)OCO4)n2)cc1 | 2.12%
O=C(NCC1CC1)c1ccc(-c2cccc(C(=O)NC3CC3)c2)cc1 | 0.6%
C#Cc1cccc(Nc2ncnc3ccc(OCCCCNCCS(C)(=O)=O)cc23)c1 | 2.33%
NCc1ccc(-n2c(-c3nonc3N)nc3cnccc32)cc1 | 1.5%
O=C(Nc1n[nH]c2cc(-c3ccccc3)ccc12)C1CC1 | 1.27%
CCS(=O)(=O)c1ccc(OC)c(Nc2ncc(-c3cccc(-c4ccccc4F)c3)o2)c1 | 0.06%
CNC(=O)c1cncc(/C=C/c2c(C)cccc2C)c1 | -0.02%
CCC(=O)Nc1ccc(C)c(-c2ccc(C(=O)NCC3CC3)cc2)c1 | 0.96%
c1ccc(-c2n[nH]cc2-c2ccnc(-c3ccc(OCCN4CCOCC4)cc3)c2)nc1 | -1.14%
